Results from PubChem BioAssay.
Several values for one entry are separate records, joined by “and”; a condition that tells them apart may be missing. Identical values can stand only once. Results filed as inconclusive are left out. Activity calls are given as the source filed them.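 The calls were made as follows, unless noted: active = compounds whose cell count with miR-34 switched on is under 0.7 times the count with it off; inactive = the rest.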

Experiments:
[1] = JHH-DIPG-1 glioma cell viability, MIPE5.0 library, CellTiter-Glo luminescence, qHTS (AID 1347067; cut-off not given, nearly all actives have AC50 up to about 26 µM;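 also: cells exposed to compound for 48 hours before readout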); conditions: JHH-DIPG-1 glioma viability, CellTiter-Glo ATP luminescence
[2] = viability loss in pontine glioma line – cell-based, SU-DIPG-XXV, MIPE5.0, CellTiter-Glo, qHTS, dose response (AID 1347065; cut-off not given, nearly all actives have AC50 up to about 26 µM;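 also: cells exposed to compound for 48 hours before ATP readout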); conditions: CellTiter-Glo ATP luminescence
[3] = sensitizers of A549 cells to miR-34 induction, primary screen, imaging, A549 dox-inducible miR-34, nuclei and caspase counts (AID 1347080); conditions: A549 miR-34 inducible, Hoechst nuclei count, 48 h
[4] = survival rescue of mitochondrial mutant cells in low glucose, primary screen, MELAS cybrids, Rieske KO mouse fibroblasts, CellTiter-Glo (AID 1508586;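 active = mean z-score across replicates of 1.96 or higher in either the MELAS or the Rieske mutant cell line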;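 also: z relative to plate mean and SD of compound and empty wells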)
[5] = SU-DIPG-VI glioma cell viability, MIPE4.0 library, CellTiter-Glo luminescence, qHTS (AID 1347066; cut-off not given, nearly all actives have AC50 up to about 30 µM;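 also: cells exposed to compound for 48 hours before readout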); conditions: CellTiter-Glo ATP luminescence
[6] = SU-DIPG-XXV glioma cell viability, MIPE5.0 library, qHTS (AID 1347068; cut-off not given, nearly all actives have IC50 up to about 30 µM)
[7] = liver-stage malaria parasite growth inhibition, primary screen, cell-based, HepG2, luciferase luminescence, HepG2 viability (AID 624349; in the data active = parasite load remaining mostly below about 12%, no sharp cut-off; inactive = mostly above about 10%;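 also: 100% = mean of DMSO negative control wells on the same plate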); conditions: P. berghei liver stage in HepG2, luciferase luminescence, concentration not given here; parasite load remaining: stronger effect = lower value; viability: measured here: HepG2 viability without parasites
[8] = test system: Hepatitis C virus NS3 helicase; assay: HCV NS3 helicase inhibitors, primary screen, biochemical, fluorescence polarization, LOPAC1280 library (AID 687035; in the data active = inhibition above about 37%); conditions: Purified HCV NS3 helicase, Cy5-dT15 ssDNA binding fluorescence polarization; stronger effect = higher value; concentration not given here
[9] = Cy5 fluorescence quenching or enhancement artefacts, artefact control for HCV NS3 helicase inhibitor project, biochemical, LOPAC1280 (AID 687037; call rule not given here); conditions: Cy5-DNA-NS3h complex fluorescence interference counterscreen
[10] = phospholipid biosynthesis inhibitors in animal cells, primary screen, cell-based, LOPAC library, screen 4 (AID 1347384; call rule not given here); conditions: phospholipid biosynthesis inhibition screen, at 10 µM
[11] = viability rescue of complex I mutant cybrids, primary screen, cell-based, galactose medium, ATP luminescence (AID 1645843;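 active = z-score of at least 1.8 in each of two replicates, scored against plate mean and spread of sample wells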;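 also: positive z means more ATP and so rescue of galactose-driven cybrid death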); conditions: complex I mutant cybrid cells, 72 h, stronger effect = higher value
[12] = stronger effect = lower value, cell number ratio, induced over uninduced
[13] = measured here: relative caspase fold change +Dox/-Dox
[14] = measured here: total cells with miR-34 induction, stronger effect = lower value
[15] = measured here: total cells without miR-34 induction
[16] = MELAS cybrid survival, CellTiter-Glo 48 h, stronger effect = higher value
[17] = Rieske KO mouse fibroblast survival, CellTiter-Glo 72 h

With `COCC(=O)NC/C=C/c1ccc2ncnc(Nc3ccc(Oc4ccc(C)nc4)c(C)c3)c2c1` the outcome [1] was “inactive”.

For `Cc1cccc(CC(=O)N2CCc3c2ccc(-c2cn(C)c4ncnc(N)c24)c3F)n1`, the AC50 [2] was 10.5 µM (active), the fold change [3, 12] was 1.38 (inactive) and the fold change [3, 13] was 0.997. The cell count [3, 14] was 7830, the cell count [3, 15] was 5660 and the z-score [4, 16] was -0.412 (inactive). It also gave a z-score [4, 17] of -0.298.

With `NC(=O)c1nnn(Cc2cc(Cl)c(C(=O)c3ccc(Cl)cc3)c(Cl)c2)c1N` the AC50 [5] was 18.7 µM (active).

For `Cn1cc(-c2cnn3c(N)c(Br)c(C4CCCNC4)nc23)cn1` (configuration not stated), the outcome [1] was “inactive”, the fold change [3, 12] was 0.949 (inactive) and the fold change [3, 13] was 0.873. For the same compound, the cell count [3, 14] was 6160, the cell count [3, 15] was 6490 and the z-score [4, 16] was 0.0709 (inactive). The z-score [4, 17] was -0.322.

With `CCCCC[C@H](O)/C=C/[C@H]1C(=O)C[C@H](O)[C@@H]1C/C=C\CCCC(=O)OC` the fold change [3, 12] was 0.892 (inactive), the fold change [3, 13] was 0.761 and the cell count [3, 14] was 5010. It also gave a cell count [3, 15] of 5620.

In the case of `C/C=C(/C)C(=O)O[C@H]1C(C)=CC23C(=O)C(C=C(CO)[C@@H](O)[C@]12O)[C@H]1[C@@H](C[C@H]3C)C1(C)C` (some centres not stated), the outcome [6] is reported as “inactive”.

In the case of `O=C(O)C[C@H]1CCc2c1[nH]c1ccc(OCc3ccc(C4CCCC4)c(C(F)(F)F)c3)cc21`, the outcome [6] is reported as “inactive”.

In the case of `C[C@H](NC(=O)[C@H]1NCC[C@@H]1O)c1ccc(-c2noc(CCC3CCCC3)n2)cc1`, the outcome [6] is reported as “inactive”.

In the case of `CCCCC/C=C\C/C=C\CCCCCCCC(=O)OCC`, the fold change [3, 12] is reported as 0.908 (inactive), the fold change [3, 13] is reported as 0.749 and the cell count [3, 14] is reported as 4750. The cell count [3, 15] was 5230.

In the case of `O=C1NC(=O)/C(=C/c2ccc3nccnc3c2)S1`, the parasite load remaining [7] is reported as 25.6% (inactive), the viability [7] is reported as 76.4% and the inhibition [8] is reported as 0% (inactive). For the same compound, the fluorescence ratio (interference) [9] was 1 (inactive), the outcome [6] was “inactive” and the fold change [3, 12] was 0.99 (inactive) and 0.764 (inactive). The fold change [3, 13] was 0.943 and 0.46, the cell count [3, 14] was 3810 and 4630 and the cell count [3, 15] was 3850 and 6050. For the same compound, the outcome [10] was “inactive” and the z-score [11] was 0.905 (inactive).

In the case of `CC#CCC(C)[C@@H](O)/C=C/[C@@H]1[C@H]2C/C(=C/CCCC(=O)O)C[C@H]2C[C@H]1O` (some centres not stated), the fold change [3, 12] is reported as 0.965 (inactive), the fold change [3, 13] is reported as 2.36 and the cell count [3, 14] is reported as 5460. It also gave a cell count [3, 15] of 5660.
